A structure can be active in one record and inactive in another. Active and inactive are the calls of the source. The calls were made as follows: active = hit-call score of the fitted dose curve at least 0.9, where 1 is the maximum; inactive = score below 0.9.
assay: APR_HepG2_NuclearSize_72hr: Apredica 72-hour HepG2 Assay for Nuclear Size (AID 2282925); details: high-content imaging, actives raise or lower the signal
Method: APR_HepG2_72hr is a cell-based, multiplexed-readout assay that uses HepG2, a human liver cell line, with measurements taken at 72 hours after chemical dosing in a 384-well plate.APR_HepG2_NuclearSize_72hr is one of 10 assay component(s) measured or calculated from the APR_HepG2_72hr assay. It is designed to make measurements of cell phenotype, a form of morphology reporter, as detected with fluorescence intensity signals by HCS Fluorescent Imaging technology.Data from the assay component APR_HepG2_NuclearSize_72hr was analyzed into 1 assay endpoint. This assay endpoint, APR_HepG2_NuclearSize_72hr, was analyzed with bidirectional fitting relative to DMSO as the negative control and baseline of activity. Using a type of morphology reporter, measures of all nuclear dna for gain or loss-of-signal activity can be used to understand the signaling at the nuclear-level. Furthermore, this assay endpoint can be referred to as a primary readout, because this assay has produced multiple assay endpoints where this one serves a signaling function. To generalize the intended target to other relatable targets, this assay endpoint is annotated to the cell morphology intended target family, where the subfamily is organelle conformation.
Cells were treated with dimethyl sulfoxide (DMSO) as a solvent control at a final concentration of 0.5% v/v or with compounds in DMSO with a resulting final DMSO concentration of 0.5% v/v. Compound treatment was done at concentrations of 0.39, 0.78, 1.56, 3.12, 6.24, 12.5, 25, 50, 100, and 200 uM in duplicate on each plate. Cells were treated with compounds for 1, 24, or 72 hr. Carbonyl […] m-chloro-phenylhydrazone (CCCP) and taxol were used as positive controls for mitochondrial function and cytoskeletal stability, respectively; DMSO served as the negative control for this experiment. Cells were fixed by the direct addition of 50 uL formaldehyde in Hank's Balanced Salt Solution (HBSS) to a final concentration of 3.7%. After incubation in the fixation medium for 30 min at room temperature (293-298 K), cells were rinsed twice with HBSS and treated with cell permeabilization buffer (16 uL of 0.5% Triton X-100) for 10 min at room temperature (293-298 K) before labeling. For mitochondrial membrane potential and mitochondrial measurements, pre-fixed cells were incubated with 50 uL of MitoTracker Red CMXRos (Invitrogen) at a concentration of 250 nM for 30 min before fixation. In the remaining cases, post-fixed cells were labeled by incubation with a multiplexed mixture of primary antibodies in HBSS for 60 min at room temperature (293-298 K) to detect immunoreactivity of c-Jun (1:500), phospho-histone H3 (1:100), phospho-histone H2A.x (1:200), p53 (1:400), alpha-tubulin (1:200) and Hoechst 33342 (2 ug/mL). Cells were labeled for multiplexed imaging on two separate plates: a) Hoechst 33342, MitoTracker Red, phospho-histone H3, and alpha-tubulin, and b) Hoechst 33342, phospho-histone H2A.x, and c-Jun. A final rinse with HBSS (50 uL) was performed before analysis. The primary and secondary antibodies for the proteins were phospho-histone H3 (rabbit anti-phospho-histone H3 and FITC-donkey anti-rabbit IgG), phospho-histone H2A.x (mouse anti-phospho-histone H2A.x and FITC-donkey anti-mouse IgG), c-Jun (rabbit anti-phospho-c-Jun and Cy3-donkey anti-rabbit IgG), p53 (sheep anti-p53 and Cy5-donkey anti-sheep IgG), alpha-tubulin (mouse anti-alpha-tubulin and Cy5-donkey anti-mouse IgG). These antibodies are available as the CellCiphr HepG2 assay kit (Millipore).Digital images of each well were captured using a Cellomics ArrayScan VTI (Thermo Scientific Cellomics) (0.8 NA objective, 0.63x optical coupler, and XF-93 filter set) at 20x magnification. The images were acquired using the autofocus feature of the ArrayScan instrument, which entails the following steps. First, the camera focuses on channel 1 (Hoechst 33342), where nuclei are identified. Second, a Z offset of 1 um is used for capturing mitochondria (MitoTracker Red). […]

Structure (SMILES)	outcome	AC50
C#C[C@]1(O)CC[C@H]2[C@@H]3CCC4=CC(=O)CC[C@@H]4[C@H]3CC[C@@]21CC	inactive	
CC(=O)S[C@@H]1CC2=CC(=O)CC[C@]2(C)[C@H]2CC[C@@]3(C)[C@@H](CC[C@@]34CCC(=O)O4)[C@H]12	inactive	
CCCOC(=O)c1ccc(C(=O)OCCC)nc1	inactive	
CCCCC(CC)CN1C(=O)C2C3C=CC(C3)C2C1=O (stereo not given)	inactive	
COC(=O)CSc1cc(N=c2sc(=O)n3n2CCCC3)c(F)cc1Cl	inactive	
CCN(CC)C(=O)c1cccc(C)c1	inactive	
O=C(Nc1ccc([N+](=O)[O-])cc1Cl)c1cc(Cl)ccc1O	inactive	
CCCCCOC(=O)COc1cc(N2C(=O)C3=C(CCCC3)C2=O)c(F)cc1Cl	inactive	
O=C(O)C1(C(=O)Nc2ccc(Cl)cc2Cl)CC1	inactive	
CCCCCCC(C)OC(=O)COc1nc(F)c(Cl)c(N)c1Cl (stereo not given)	inactive	
CCNc1nc(N)nc(Cl)n1	inactive	
Oc1ccc(C(c2ccc(O)cc2)C(Cl)(Cl)Cl)cc1	inactive	
C=CCOC(Cn1ccnc1)c1ccc(Cl)cc1Cl (stereo not given)	inactive	
CCCCOCCOCCOCc1cc2c(cc1CCC)OCO2	inactive	
O=C(O)c1ccccc1	inactive	
CCOC(=O)NCCOc1ccc(Oc2ccccc2)cc1	inactive	
COc1nc(C)nc(NC(=O)NS(=O)(=O)c2ccccc2OCCCl)n1	inactive	
S=C(S)NCCNC(=S)S.[Mn+2].[S-]C([S-])=NCCN=C([S-])[S-].[Zn+2]	inactive	80.6 µM (active)
CCCCC(CC)COC(=O)c1ccccc1C(=O)O (stereo not given)	inactive	
COCCO	inactive	

Structure (SMILES)	outcome	AC50
CCSC(=O)N(CC(C)C)CC(C)C	inactive	
N#CSCSc1nc2ccccc2s1	inactive	
CCCCOC(=O)C(C)Oc1ccc(Oc2ccc(C(F)(F)F)cn2)cc1 (stereo not given)	inactive	
CCOC(=O)c1ccc(O)cc1	inactive	
CN(C)C(=O)Nc1ccc(Cl)c(Cl)c1	inactive	
N[C@@H](Cc1cc(I)c(Oc2ccc(O)c(I)c2)c(I)c1)C(=O)O	inactive	
C[C@]12CC[C@@H]3c4ccc(O)cc4C[C@@H](CCCCCCCCCS(=O)CCCC(F)(F)C(F)(F)F)[C@H]3[C@@H]1CC[C@@H]2O (stereo not given in full)	inactive	
O=C(c1ccccc1)C1CCCCC1	inactive	
CC(C)(C)[C@@H](O)[C@@H](Cc1ccc(Cl)cc1)n1cncn1	inactive	
CCOC(=O)COc1cc(-n2ncc(C(F)(F)F)c(C)c2=O)c(F)cc1Cl	inactive	
CCOC(=O)C(C)Oc1ccc(Oc2cnc3cc(Cl)ccc3n2)cc1 (stereo not given)	inactive	
CCCN(CCC)c1c([N+](=O)[O-])cc(C(F)(F)F)c(N)c1[N+](=O)[O-]	inactive	
CC(C)(c1ccc(O)cc1)c1ccc(O)cc1	inactive	
CCCOC(=O)NCCCN(C)C	inactive	
COC(=O)c1ccccc1C(=O)O	inactive	
S=C([S-])NCCNC(=S)[S-].[Mn+2]	inactive	
COC(=O)c1c(Cl)nn(C)c1S(=O)(=O)NC(=O)Nc1nc(OC)cc(OC)n1	inactive	
COC(=O)c1ccc(CNS(C)(=O)=O)cc1S(=O)(=O)NC(=O)Nc1nc(OC)cc(OC)n1	inactive	
CCOC(=O)[C@H](C)Oc1ccc(Oc2nc3ccc(Cl)cc3o2)cc1	inactive	

— PubChem BioAssay (EPA / NIEHS)
